Only some compounds are listed: those with a hit (about 9.2% of all), similar ones and a draw of the others.
SMN2 splice enh: enhancers of SMN2 splice variant expression. HEK293 SMN2-luciferase splicing reporter, luminescence, 30-36 h. Potency, µM (titrated, usually from 46.1 µM), for inactives: top-dose activity change, positive = activation, most hits filed as activators. AID 1458. hit rate 2.8% among 210,000; note: % of control where 0% means no effect; nearly all actives have a fitted effect of over 55% in size
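HEK293 cells carry an SMN2 minigene-luciferase reporter in which exon 7 inclusion puts luciferase in frame. Cells were seeded at 2000 cells/well, attached for 10-12 hours, then exposed to compounds for 30-36 hours at 37C before ONE-Glo luminescence.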
FLuc counter: counter-screen for miR-21 project: firefly luciferase inhibitors or activators; P08659; purified FLuc, Km substrates, luminescence inhibition; Potency, µM (highest dose often 57.5 µM), for the others: at the top dose activity change, negative = inhibition, actives largely listed as inhibitors; hit rate 6.9% among 360,000; AID 588342;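 note: plate controls were vehicle for no effect and reference inhibitor for full effect; nearly all actives have a fitted effect of over 55% in size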
Target sequence (P08659 whole entry, looked up): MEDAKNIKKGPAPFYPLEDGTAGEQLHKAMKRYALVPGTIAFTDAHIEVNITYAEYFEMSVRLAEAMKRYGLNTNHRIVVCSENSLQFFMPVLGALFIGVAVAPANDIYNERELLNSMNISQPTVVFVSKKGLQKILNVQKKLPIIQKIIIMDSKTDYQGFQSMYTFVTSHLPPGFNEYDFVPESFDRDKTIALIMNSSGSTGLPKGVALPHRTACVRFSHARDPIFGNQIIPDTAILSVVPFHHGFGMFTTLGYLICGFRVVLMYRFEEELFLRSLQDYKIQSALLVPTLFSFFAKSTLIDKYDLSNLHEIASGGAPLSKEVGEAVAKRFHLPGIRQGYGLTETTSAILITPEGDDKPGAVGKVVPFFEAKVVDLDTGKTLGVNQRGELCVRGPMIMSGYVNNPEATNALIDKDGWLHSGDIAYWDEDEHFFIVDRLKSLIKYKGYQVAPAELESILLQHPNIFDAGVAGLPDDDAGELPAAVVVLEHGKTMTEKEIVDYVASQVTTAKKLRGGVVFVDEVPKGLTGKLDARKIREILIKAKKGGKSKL
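Biochemical qHTS of compounds, final roughly 60 µM downward over six points, against 10 nM purified firefly luciferase using Km concentrations of substrates (10 uM D-luciferin, 10 uM ATP) in Tris acetate pH 7.5 buffer; luminescence output.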
ELG1 repair inh: inhibitors of ELG1-dependent DNA repair in HEK293T cells; HEK293T ELG1-luciferase reporter, luminescence, 16 h; DNA damage induced by 5-fluorouridine; Potency, µM (series often up to 46.1 µM), without a hit: top-dose activity change, negative = inhibition, hits mostly inhibitors; hit rate 2.3% among 330,000; AID 504467; note: % is set by controls: 0 for no effect and ±100 for the full control effect; nearly all actives have a fitted effect of over 55% in size
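HEK293T cells expressing luciferase-tagged ELG1 (2,000/well) received 5-Fluorouridine plus compound or DMSO for 16 hr at 37 °C. Luciferase was read by ONE-Glo luminescence after 30 min at room temperature.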
Rab9 promoter act: activates the Rab9 promoter; Huh7 Rab9 promoter-luciferase reporter, luminescence, 24 h; Potency, µM (titrated, usually from 9.22 µM), without a hit: at the top dose activation, negative = inhibition, actives largely listed as activators; hit rate 2.8% among 320,000; AID 485297; note: % of control where 0% means no effect; nearly all actives have a fitted effect of over 60% in size
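Using Huh7 cells stably transfected with Rab9 promoter–luciferase, compounds were incubated 24 h at 37 °C, 5% CO2; luciferase luminescence was read 10 min after reagent addition.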
NPC1 prom act: activators of NPC1 promoter. Huh7 NPC1 promoter luciferase reporter, 24 h. Potency, µM (titrated, usually from 9.22 µM), for inactives: at the highest dose activation, actives largely listed as activators. hit rate 2.4% among 320,000; note: % of control where 0% means no effect; nearly all actives have a fitted effect of over 60% in size
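In 1536-well qHTS, Huh7 cells harboring an NPC1 promoter–luciferase construct received compound for 24 h; activation was quantified by luminescence following luciferase reagent addition.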
ELG1 genotox: genotoxicity induction in ELG1-luciferase HEK293T cells; HEK293T ELG1-luciferase reporter, luminescence, 16 h; AID 504466; Potency, µM (series often up to 46 µM), for the others: at the highest dose activity change, positive = activation, hits mostly activators; hit rate 1.3% among 330,000; note: % of control where 0% means no effect; nearly all actives have a fitted effect of over 60% in size
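Step 1: seed 2,000 HEK293T ELG1-luciferase cells per well. Step 2: add compound or DMSO, incubate 16 hr at 37 °C. Step 3: ONE-Glo, 30 min at room temperature, read luminescence.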
* marks the source's active call; other numbers are inactive results; u = inconclusive; x = no result shown; [ ] = remark or other dose. Calls come from the whole dose curve; as a rule, active = well fitted curve in the direction sought with a large enough effect; inconclusive = small, poorly fitted or top-dose-only effect, or another doubt; inactive = no such curve, though single readings can be large; an effect the other way counts as inactive or inconclusive. Potency is the fitted concentration of half-maximal effect.

SMILES | SMN2 splice enh | FLuc counter | ELG1 repair inh | Rab9 promoter act | NPC1 prom act | ELG1 genotox
Cc1cc(N=Cc2c(O)n(-c3cccc(Cl)c3)c(=O)c3ccccc23)no1 | 5% | 2% | 18µM* | -9% | -9% | 0%
c1ccc(OCCSc2nnnn2C2CCCCC2)cc1 | 11µM* | 2.1µM* | u | 1µM* | 0.56µM* | u
Cc1ccc(NC(=O)Nc2nc3c(s2)CCCCCC3)cc1C | x | -1% | x | x | x | x
CCOC(=O)c1nn(-c2ccccc2Cl)c(=O)cc1OCC(=O)Nc1cccc(OC)c1 | x | -1% | 12% | -5% | -5% | -2%
C=CCn1c(COc2ccccc2)nnc1SCC(=O)N/N=C/c1ccc(C)cc1 | 18% | 12µM* | 0% | 0% | -7% | 3%
Cc1cc(C)cc(C(=O)NCCCc2ccccc2)c1 | -2% | -12% | 1% | -1%[1.84 µM] | -1% | 2%
COc1ccc(-c2nn(-c3ccccc3)cc2C#N)cc1 | -2% | 5.4µM* | u | 3.5µM* | u | u
CCNS(=O)(=O)c1ccc(CCC(=O)N2CCN(Cc3ccccc3)CC2)cc1 | x | 4% | -15% | 5% | -4% | -6%
O=C(Nc1ccc(C(=O)N2CCN(c3ccc(F)cc3)CC2)cc1)c1nsc2ccccc12 | x | 7.6µM* | x | x | x | x
Cc1ccc(/C=C/C(=O)c2ccc(N3CCOCC3)cc2)s1 | 22µM* | 0.34µM* | u | u | u | 9%
CCN1CCN(CCC(=O)Nc2ccc(F)c(F)c2)CC1 | x | 0% | -18% | -1% | 4% | 1%
CCOC(=O)c1sc(NC(=O)c2ccc(S(=O)(=O)N3CCCCCC3)cc2)nc1-c1ccccc1 | -78% | 5% | 13µM* | -2% | -3% | -10%
CC(C)CN1CCCC2(CCN(C(=O)c3cccn3C)CC2)C1 | -3% | x | x | x | x | x
O=C(CCl)N(Cc1cc(=O)[nH]c2ccccc12)c1ccccc1 | x | 0% | 13µM* | -25% | -17% | -18%
CC1Oc2ccccc2C=C1/C=N/NC(=O)c1ccccc1O (stereo not given) | 13µM* | 1.7µM* | -8% | u | u | -3%
O=c1c2ccccc2nc(COc2ccccc2)n1/N=C/c1ccc(O)cc1O | x | 17µM* | u | -3% | -3% | -3%
COc1ccc(C(=O)Nc2cccc(-c3cn4ccsc4n3)c2)cc1OC | x | 3.4µM* | x | x | x | x
Cc1cc(C)cc(OCCSc2nc3ccc(NC(=O)COc4ccccc4)cc3s2)c1 | x | -4% | x | x | x | x
CCN1CCN(c2cc3c(nn2)Oc2ccccc2N3C)CC1 | 16µM* | 17µM* | u | u | 29% | u
C/C(=N\NC(=O)c1cc(C)nc2ccccc12)c1ccccn1 | x | x | u | -24% | -9% | u
COc1ccc(CCNc2nc(C)nc3c2nnn3Cc2ccccc2)cc1OC | x | 0% | u | -1% | -4% | 0%
N#Cc1sc2nc3c(cc2c1N)CCCC3 | -9% | 13µM* | u | -4% | 14% | 16%
Cc1cccc(NC(=O)[C@@H]2CCCN2S(=O)(=O)c2ccc(Cl)cc2)c1 | x | x | -19% | x | x | -3%
CC(=O)c1cc2c(cc1N/C(=N/S(=O)(=O)c1ccc(F)cc1)c1ccccc1)OCO2 | x | -7% | x | x | x | x
CCOc1ccc(CCNC(=O)COC(=O)c2ccc(OC(C)C)cc2)cc1OCC | x | -3% | -1% | -3% | 1% | -6%
SMILES | SMN2 splice enh | FLuc counter | ELG1 repair inh | Rab9 promoter act | NPC1 prom act | ELG1 genotox
O=C(NN1C(=O)/C(=C/C=C/c2ccccc2)SC1=S)c1ccncc1 | -20% | 13µM* | 1% | 3% | -7% | -5%
COc1ccc(C)cc1NC(=O)C(NS(=O)(=O)c1cccc2nsnc12)c1ccccc1 (stereo not given) | -9% | 2% | x | x | x | x
Cc1ccc2c(N)c(C#N)sc2n1 | u | 6%[2.3 µM] | 27% | 17% | 10% | 9%
O=C(NC(c1cccnc1)C(F)(F)F)c1cc(COc2ccc3c(c2)CCCC3)on1 (stereo not given) | x | 15µM* | u | 6% | -3% | 12%
C=CCN(C(=O)CCc1ccccc1OC)c1nc(-c2ccc(S(C)(=O)=O)cc2)cs1 | x | -16% | u | 15% | 1% | -4%
Cc1cc(N/N=C/c2ccccc2O)nc(N2CCOCC2)n1 | x | 12µM* | -6% | 0% | 4% | 0%
CO[C@@H]1/C=C\O[C@]2(C)Oc3c(C)c(O)c4c(O)c(cc(O)c4c3C2=O)NC(=O)/C(C)=C\C=C/[C@H](C)[C@@H](O)[C@H](C)[C@H](O)C(C)[C@H](OC(C)=O)[C@@H]1C (stereo not given in full) | 4%[9.22 µM] | x | x | x | x | x
CCOC(=O)c1ccc2c(c1)N(Cc1ccccc1C)C(=O)c1ccccc1S2=O (stereo not given) | -58% | -2% | 16µM* | -6% | -8% | -5%
CCS(=O)(=O)N1CC(=O)N(c2ccc(Cl)cc2C)C(C)(C(=O)NC2CCCCCC2)C1 (stereo not given) | x | -5% | x | x | x | x
CCOC(=O)C1CCN(C(=O)Cn2ncc3c4ccccc4n(Cc4ccccc4)c3c2=O)CC1 | 2% | -4% | x | x | x | x
O=C(N/N=C\c1ccc(F)cc1)c1ccc(Cn2cc(Br)c([N+](=O)[O-])n2)o1 | -14% | 21µM* | u | -3% | 4% | 3%
COc1ccccc1NS(=O)(=O)c1ccc2nc(CCl)[nH]c2c1 | x | 1% | u | -4% | -10% | 0%
Cc1cccc(C2Nc3ccccc3C(=O)N2CCc2ccccc2)n1 (stereo not given) | u | u | 18% | 15% | 2% | 0%
CCOC(=O)N1CCN(C(=O)c2sc3nc(-c4ccc(F)cc4)cn3c2C)CC1 | -22% | -1% | 21µM* | -7% | 0% | -2%
N#C/C(=C(/O)COC(=O)c1ccccc1O)c1nc2ccccc2s1 | -42% | 21µM* | 7% | 1% | -3% | -9%
O=C(COc1ccccc1F)N/N=C1\CCCc2ccccc21 | x | 15µM* | u | u | u | u
Cc1sc2ncn(CC(=O)N3CCC(C(N)=O)CC3)c(=O)c2c1S(=O)(=O)N1CCOCC1 | x | -1% | 5% | 2% | -1% | 0%
CC(=O)N(C)c1ccc(N=NC2C(=O)N(C(N)=S)N=C2C)cc1 (stereo not given) | x | 3µM* | u | -52% | 0.5µM* | u
O=C(/C=C/c1ccccc1)OCN1C(=O)c2ccccc2C1=O | x | 4% | 1% | 0%[1.84 µM] | -4% | 0%
CCN(CC)S(=O)(=O)c1ccc(N2CC(C(=O)NCCc3c[nH]c4ccccc34)CC2=O)cc1 (stereo not given) | x | 4% | u | 2% | 0% | -6%
COc1ccc(NC(=O)Nc2cccc3c2O[C@H](CN(C)S(=O)(=O)c2ccccc2)[C@@H](C)CN([C@H](C)CO)C3=O)cc1 | x | x | -17% | x | x | 0%

Source: PubChem
